p53 reactivation = re-activators of mutant p53; H1299 p53-A138V BP100-luciferase reporter, luminescence, 24 h; Potency, µM (top dose mostly 92.2 µM), for the others: at the highest dose activity change, positive = activation, actives largely listed as activators; 320,000 compounds, 0.063% hits; also: potency is read from the fitted curve at half-maximal effect; % of control where 0% means no effect; nearly all actives have a fitted effect of over 45% in size
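H1299 (p53-null), stable ts p53-A138V + BP100-Luc; 1000 cells/well, Opti-MEM/10% FBS; cpd 4 pt, 1:5; 24 h, 37 deg C, 5% CO2; detection reagent 10 min RT; luminescence.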
Tb PFK inh = inhibitors of T. brucei phosphofructokinase; O15648; T. brucei PFK, ADP-Glo luminescence; Potency, µM (highest dose often 57.5 µM), for inactives: at the highest dose activity, negative = inhibition, hits mostly inhibitors; 330,000 compounds, 0.17% hits;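 also: potency is read from the fitted curve at half-maximal effect; 0% = uninhibited 1x PFK enzyme wells and -100% = no-enzyme wells; nearly all actives have a fitted effect of over 60% in size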
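In TEA buffer at pH 8.0 with 5 mM MgCl2, enzyme (1.25 nM) converted F6P (0.5 mM) and ATP (0.1 mM) for 45 min at room temperature. ADP product was read by luciferase luminescence.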
RXFP1 antag = RXFP1 (human) relaxin receptor antagonism; 350,000 compounds, 0.59% hits; AID 1259400; Q9HBX9; activity change, negative = inhibition, % at 57.5 µM; HEK293-RXFP1, relaxin-stimulated cAMP HTRF, 30 min; stronger effect = lower value;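 active = activity change of -60% or lower, but not beyond a set lower limit; inconclusive = change between -60% and -40%, or beyond the set limit; inactive = change above -40%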; also: % is scaled to controls: 0 for no effect and ±100 for the full control effect
Target sequence (Q9HBX9 whole entry, looked up): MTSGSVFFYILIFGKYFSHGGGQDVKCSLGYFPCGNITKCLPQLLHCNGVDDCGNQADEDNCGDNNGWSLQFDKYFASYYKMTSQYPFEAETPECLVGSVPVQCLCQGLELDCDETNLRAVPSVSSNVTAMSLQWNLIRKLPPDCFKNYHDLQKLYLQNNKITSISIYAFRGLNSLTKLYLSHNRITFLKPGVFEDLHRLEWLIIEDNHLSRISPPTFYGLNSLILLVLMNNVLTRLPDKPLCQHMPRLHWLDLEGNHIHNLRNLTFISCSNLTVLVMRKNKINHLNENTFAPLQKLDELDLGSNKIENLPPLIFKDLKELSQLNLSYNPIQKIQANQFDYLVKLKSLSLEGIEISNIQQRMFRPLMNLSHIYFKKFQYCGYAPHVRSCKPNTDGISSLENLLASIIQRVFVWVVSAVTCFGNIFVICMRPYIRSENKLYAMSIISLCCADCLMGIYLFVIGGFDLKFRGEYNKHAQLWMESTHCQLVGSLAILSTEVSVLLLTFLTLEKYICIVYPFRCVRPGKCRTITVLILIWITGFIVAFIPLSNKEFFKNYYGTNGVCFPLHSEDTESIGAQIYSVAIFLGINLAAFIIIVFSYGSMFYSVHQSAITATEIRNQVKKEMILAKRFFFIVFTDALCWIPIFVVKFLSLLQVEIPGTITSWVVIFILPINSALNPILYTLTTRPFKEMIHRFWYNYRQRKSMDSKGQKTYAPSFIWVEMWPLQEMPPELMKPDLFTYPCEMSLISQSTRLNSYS
RXFP1 ag = RXFP1 (human) receptor agonism. Q9HBX9. HEK293T-RXFP1 cAMP TR-FRET, 30 min; response scale: percent of porcine relaxin response, buffer zero. Potency, µM (titrated, usually from 57.5 µM), for inactives: top-dose activation, most hits filed as activators. 370,000 compounds, 0.3% hits. AID 2676; also: potency is read from the fitted curve at half-maximal effect; % is scaled to controls: 0 for no effect and ±100 for the full control effect; nearly all actives have a fitted effect of over 60% in size
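Agonist response is measured as cAMP accumulation in an RXFP1-transfected HEK293T line under PDE4 inhibition. Values are scaled between buffer-only and 29 nM porcine relaxin, and EC50s come from standard Hill equation fits.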
gsp antag = gsp mutant antagonism; gsp-mutant cells, cAMP HTRF, 30 min; Potency, µM (highest dose often 76.9 µM), inactives show at the top dose activity change, negative = inhibition, hits mostly inhibitors; AID 624288; 340,000 compounds, 0.4% hits; calls by dose curve; cell line not stated here;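 also: intracellular cAMP measured with PDE inhibitor Ro 20-1724 present during compound exposure; potency is read from the fitted curve at half-maximal effect; % is scaled to controls: 0 for no effect and ±100 for the full control effect; nearly all actives have a fitted effect of over 65% in size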
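HTRF cAMP measurement after 30 min RT detection following 30 min, 37C compound treatment alongside […] (added as 300 uM solution) in G418-selected cells seeded at 2000/well and grown 16–24 h.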
gsp agonist = activates gsp, the McCune-Albright syndrome mutation; gsp mutant cells, cAMP HTRF, 30 min; 340,000 compounds, 0.13% hits; Potency, µM (top dose mostly 76.9 µM), for the others: top-dose activation (cAMP increase), hits mostly activators; active = well fitted activation curve with a large enough effect; inconclusive = small, poorly fitted or top-dose-only effect, or another doubt; inactive = no such curve, though single readings can be large or run the other way; cell line not stated here;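 also: phosphodiesterase inhibitor Ro 20-1724 added with compounds to block cAMP breakdown; potency is read from the fitted curve at half-maximal effect; nearly all actives have a fitted effect of over 60% in size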
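Cells stably selected in G418 were plated at 2000/well, grown 16-24 hr, then given compounds in DMSO with the PDE inhibitor […] (300 uM solution added) for 30 min at 37C; cAMP was read by HTRF.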
Active calls of the source: *; ? = inconclusive; . = no result shown; ! = a repeat was not active; [ ] = another dose, or the depositor's remark. This is a sample that favours compounds with a hit; in the whole collection about 1.1% have one here. Unless noted, calls follow the shape of the dose curve; as a rule, active = well fitted curve in the direction sought with a large enough effect; inconclusive = small, poorly fitted or top-dose-only effect, or another doubt; inactive = no such curve, though single readings can be large; an effect the other way counts as inactive or inconclusive.

SMILES	p53 reactivation	Tb PFK inh	RXFP1 antag	RXFP1 ag	gsp antag	gsp agonist
Cc1cccc(N2CCN(C(=O)C3CCN(C(=O)c4cc5sccc5n4C)CC3)CC2C)c1 (stereo unspecified)	.	.	-65*	0%	.	.
O=C(O)C1CCN(c2nc(-c3ccccc3)c3cc(Br)ccc3n2)CC1	7%	-21%	-16	?	?	46%[15.4 µM]
O=C1C(=O)N(Cc2cccnc2)C(c2ccc(Br)cc2)/C1=C(\O)c1ccc2c(c1)OCCO2 (stereo unspecified)	-4%	5%	0	?	12%	8.9µM*
Cn1c(=O)c2sccc2n2c(CCCC(=O)NCCc3ccc(S(N)(=O)=O)cc3)nnc12	3%	0%	20	28µM*	2%	52%[15.4 µM]
CCN(CC(=O)Nc1ccccc1C(F)(F)F)C(=O)CN1C(=O)NC2(CCCC2)C1=O	-4%	3%	-60*	1%	6%	-15%[15.4 µM]
Cc1cc(C(=S)N2CCOCC2)c(C)n1-c1ccc(F)cc1	2%	-24%	-9	1%	6%	?
C[C@H](CO)N1C[C@H](C)[C@@H](CN(C)S(=O)(=O)c2cccc(F)c2)Oc2ncc(Br)cc2C1=O	.	.	8	.	.	32µM*
COc1ccc2cc(CCNC(=O)C(C)(C)C)c(=O)[nH]c2c1	27%	3%	.	1%	3%	-26%
Cc1cc(NC(=O)CSc2nc(-c3ccccc3C)nc3c2c(=O)n(C)c(=O)n3C)no1	.	.	2	22%	.	.
Cc1cccc(N2CCN(C(=O)c3ccc(CS(=O)Cc4ccc(Cl)cc4)o3)CC2)c1C (stereo unspecified)	-5%	-3%	-78*	0%	-25%	11%
COc1ccc(CCC(=O)NCCc2csc(-c3cccc(C)c3)n2)cc1	.	.	-73*	1%	.	.
COc1cc(C(=O)Nc2ccc3nc(SCc4ccc(C)cc4)sc3c2)cc(OC)c1OC	.	.	.	5%	.	.
Cc1ccc(O)c(C(=O)c2cc(C#N)c(=O)n(Cc3ccccc3)c2)c1	-5%	-10%	-90*	1%	-17%	-11%
Cc1ccc(S(=O)(=O)C(C#N)c2nc3ccccc3nc2N2CC(C)OC(C)C2)cc1C (stereo unspecified)	-4%	3%	0	2%	40µM*	0%
O=C(Nc1ccc(Cl)cc1)Nc1cccc2nsnc12	?	-5%	-35	4%	40µM*	5%
CCC(C)NC(=O)CSc1c2c(nc3ccccc13)CCCC2 (stereo unspecified)	-10%	2%	-7	9%	3%	13µM*
COc1ccc(/C=N/Nc2cc(C)nc3ccccc23)cc1	10%	-1%	-71*	0%	9%	-31%
CC(=O)c1ccc(NC(=O)CN2CCN(S(=O)(=O)c3ccc4c(c3)OCCO4)CC2)cc1	.	.	8	.	.	-33%
O=C(N/N=C/c1ccc(OC(F)F)cc1)c1ccc(CSc2nc3ccccc3[nH]2)cc1	-1%	6%	?	3%	8.9µM*	30%[15.4 µM]
COC(=O)c1cc(Br)c(=O)n(-c2nccs2)c1	-6%	-1%	12	16µM*	12%	14µM*
COc1cccc2cc(C(=O)OCC(=O)NC3CCCC(C)C3C)c(=O)oc12 (stereo unspecified)	?	4%	-18	.	0%	-22%
CCc1c(C(=O)Nc2ccccc2)c(C)[nH]c(=S)c1C#N	2%	-8%	-1	9%	5%	13µM*
COCc1ccc(C(=O)N(C)CC2CCCN(CCc3ccccc3F)C2)o1 (stereo unspecified)	3%	23%	0	1%	10%	12%
COc1cccc(NC(=O)CN(C)C(=O)CC(C)c2ccccc2)c1 (stereo unspecified)	-4%	-10%	5	-4%	-1%	-41%
O=C1NC(=S)SC1=Cc1ccc(Cl)cc1	.	.	-19	.	28µM*	22%
SMILES	p53 reactivation	Tb PFK inh	RXFP1 antag	RXFP1 ag	gsp antag	gsp agonist
Cc1ccc(C(CNC(=O)Nc2ccc(Cl)cc2)N2CCN(C)CC2)cc1 (stereo unspecified)	3%	-4%	-84*	-3%	6%	?
Cc1cc(Oc2ccc(-c3nnc(-c4ccccc4)o3)cc2[N+](=O)[O-])ccc1Cl	-6%	5%	-5	3%	10%	-18%
COc1ccc(S(=O)(=O)Nc2ccccc2OC)cc1NC(=O)c1cc2ccccc2oc1=O	22µM*	3%	3	0%	8%	28%
CC(=O)c1c(C)[nH]c(C(=O)OCC(=O)Nc2cc(Cl)ccc2[N+](=O)[O-])c1C	13%	-9%	-13	0%	35µM*	?
CC(C)CN(CCCNC(=O)CN1N=C(c2ccccc2)CCC1=O)CC(C)C	.	.	10	2%	.	.
COc1cccc(-c2nnc(SCC(=O)OC(C)C)n2Cc2ccco2)c1	-2%	-4%	6	3%	-1%	7%
Cc1cc(C)c(S(=O)(=O)N2CCOC2CNC(=O)C(=O)NCc2ccccn2)c(C)c1 (stereo unspecified)	-7%	-12%	0	-1%	7%	-29%
CC(CNC(=O)COC(=O)c1cccs1)c1ccccc1 (stereo unspecified)	3%	-6%	-12	0%	10%	18%

Source: PubChem (National Center for Advancing Translational Sciences (NCATS))
